# Out of some 2,400 compounds screened, fewer than 10 were called active. Inconclusive results (about 1%) are left out. These entries were drawn from the full list. A number with no mark means an inactive call.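 The calls were made as follows: active = highest replicate activation at or above 34% and every replicate reaching that threshold; inconclusive = meets only one of the two criteria; inactive = meets neither criterion.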
# Molecular target: Protein FosB (Mus musculus) (UniProt P13346)
# Assay: enhancers of delta FosB homodimer–AP-1 oligo binding – biochemical, fluorescence polarization, TAMRA-CDK5 oligo, cherry-picked samples, confirmation (AID 588690);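 also: higher polarization means more probe DNA bound by delta FosB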
# Settings: purified delta FosB, at 24.9 µM, stronger effect = higher value, normalised: neutral wells 0, positive control 100
# Chain of Protein FosB (Mus musculus) (P13346 whole entry, looked up): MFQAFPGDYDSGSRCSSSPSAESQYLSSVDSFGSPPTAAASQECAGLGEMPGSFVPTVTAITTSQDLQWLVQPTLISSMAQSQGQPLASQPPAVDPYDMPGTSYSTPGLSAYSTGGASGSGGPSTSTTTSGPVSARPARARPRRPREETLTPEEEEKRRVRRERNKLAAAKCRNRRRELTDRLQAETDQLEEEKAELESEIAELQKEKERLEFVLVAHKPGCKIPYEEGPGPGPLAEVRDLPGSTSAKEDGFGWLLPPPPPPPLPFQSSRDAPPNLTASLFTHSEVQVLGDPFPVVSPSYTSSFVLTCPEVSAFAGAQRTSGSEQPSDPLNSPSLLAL
row,SMILES,activation [%]
1,O=C(Nc1ccc(Br)cc1)c1cc(S(=O)(=O)Nc2ccccn2)ccc1Cl,0.723
2,COc1cccc(CNC(=O)c2nnn(CC(=O)Nc3cc(Cl)ccc3C)c2N)c1,5.89
3,Cc1ccc2nc(-c3ccccn3)cc(C(=O)Nc3ccc4c(c3)OCO4)c2c1,5.01
4,CN(C)CC(O)COc1ccc(C(C)(C)c2ccc(OCC(O)CN(C)C)cc2)cc1 (stereo unspecified),3.1
5,O=C(Cn1cc(-c2nnnn2-c2ccc(Cl)cc2)c(=O)c2ccccc21)c1ccccc1,0.385
6,CCn1c(=O)c2cc(C(=O)Nc3cccc(C(C)=O)c3)sc2c2ccccc21,8.7
7,CC(=O)Nc1ccc(C(=O)CSc2nnc(Cc3ccccc3)o2)cc1,1.84
8,O=C(N/N=C/c1cccc(O)c1)c1cc2c(ccc3ccccc32)o1,-5.62
9,CC(=O)c1ccc(NC(=O)C2CC(=O)Nc3nc4ccccc4n32)cc1 (stereo unspecified),-4.9
10,CCCCn1c(N)c(N(CCC(C)C)C(=O)COC(=O)c2ccc(CC)cc2)c(=O)[nH]c1=O,0.0735
11,Cc1sc2nc(CSCC(=O)Nc3c(Cl)cccc3Cl)[nH]c(=O)c2c1C,-0.487
12,COc1cccc(NC(=O)Cn2c3ccc(F)cc3c3nc4n(c(=O)c32)CCS4)c1,-5.72
13,COc1ccc(-c2cc3n(n2)CCc2nc4ccccc4n2-3)cc1,6.36
14,O=C(COC(=O)c1ccc(S(=O)(=O)N2CCc3ccccc3C2)cc1)NC(=O)NCc1ccco1,-0.464
15,O=c1c2ccccc2oc2nc(C3CCCCC3)n(Cc3ccco3)c(=O)c12,-1.5
16,Cc1ccc2nc(NC(=O)C3CCN(S(=O)(=O)c4ccc5c(c4)oc(=O)n5C)CC3)sc2c1,-11.8
17,COC(=O)c1sc2ncccc2c1OCc1ccc(Cl)cc1Cl,-1.37
18,O=C(N/N=C/c1ccco1)c1ccc(NC(=O)C2CC2)cc1,-0.767
19,O=C1c2cccc3cccc(c23)C(=O)N1c1cccc(O)c1,3.04
20,COc1cc2[nH]c(=O)n(Cc3ccc(C(=O)NC4CCN(Cc5ccccc5)CC4)cc3)c(=O)c2cc1OC,0.608
21,Cc1ccc(-c2cc(C(=O)N/N=C/C=C/c3ccccc3)n[nH]2)o1,2.21

row,SMILES,activation [%]
1,COc1ccccc1NC(=O)C1=C(C)Nc2nnnn2C1c1cccc(Br)c1 (stereo unspecified),5.03
2,Nc1nonc1-n1nnc(C(=O)N/N=C/c2ccc(Cl)cc2)c1-c1ccc2c(c1)OCO2,1.91
3,COC(=O)c1ccc(C23CC4(C2)[C@H](CN(Cc2cccnc2)[C@@H]4c2ccccc2)C3c2ccc(Cl)nc2)cc1 (stereo partly specified),-13.4
4,COc1ccc(C(=O)Nc2c(N)nc(SCC(=O)Nc3ccc(C(C)=O)cc3)[nH]c2=O)cc1,5.95
5,COc1ccc(NC(=O)CCC(=O)Nc2nnc(C3CCCCC3)s2)cc1,3.71
6,COc1ccc(C(=O)n2nc(-c3ccc(Cl)cc3)nc2N)cc1OC,0.58
7,N#Cc1c(N)nc2c3c(sc(=N)c2c1N)NC(=O)CC3c1ccccc1Cl (stereo unspecified),3.21
8,Cc1ccc(NC(=O)COc2ccc(/C=N\NC(=O)c3cccnc3)cc2)cc1C,5.95
9,CCOc1ccccc1NC(=O)Cn1nnc(C(=O)NCc2cccs2)c1N,2.5
10,CCOc1ccc2nc(N(CCN(C)C)C(=O)c3ccc4ccccc4c3)sc2c1,-2.94
11,COc1ccccc1CNC(=O)Cn1c(=O)oc2cc(Cl)ccc21,5.98
12,O=C(Cc1ccc(-n2c(=O)c3sccc3n(Cc3ccc(F)cc3)c2=O)cc1)NCc1ccco1,7.21
13,COc1ccc(/C=C/C(=O)Nc2ccc(C34CC5CC(CC(O)(C5)C3)C4)cc2)cc1OC,5.41
14,COc1ccc(Nc2nc(NCc3ccco3)nc(N/N=C/c3ccccc3Cl)n2)cc1,2.55
15,Cc1ccc(-c2cc(C(=O)NCc3cn(C)nc3C)c3cc(Br)ccc3n2)cc1,-0.3
16,Cc1cccc(C(=O)Nc2ccccc2-c2nnn(CC(=O)Nc3ccc4c(c3)OCCO4)n2)c1,-0.9
17,COC(=O)c1scc(C)c1NC(=O)CSc1ccc(Cl)cc1,4.2
18,CC[C@@H](C)[C@@H]1CN([C@@H](C)CN2CCC[C@H]2CN2C(N)=NC[C@H]2C(C)C)C(=N)N1CCc1ccc(Cl)c(Cl)c1,-6.51
19,Cc1ccccc1NC(=O)c1ccc(COc2ccc3c(C)cc(=O)oc3c2)cc1,1.47
20,Cc1nnc(NC(=O)Nc2ccc(Cl)c(Cl)c2)s1,0.165
21,NC(=O)NC(=O)CSc1nc2cc([N+](=O)[O-])ccc2n1-c1cccc(C(F)(F)F)c1,3.51

row,SMILES,activation [%]
1,O=C(Cn1cnc2c(nnn2Cc2ccc(F)cc2)c1=O)NCc1ccc2c(c1)OCO2,3.1
2,O=C(Nc1ccccc1)c1ccc(NC(=O)c2cccs2)cc1,6.7
3,COC(=O)c1nc2n(n1)C(c1ccc([N+](=O)[O-])cc1)C(C(=O)Nc1ccc(Cl)cc1)=C(C)N2 (stereo unspecified),2.9
4,COc1ccc(/C=C/C(=O)Nc2c(C)nn(C)c2C)cc1COc1ccc(Br)cc1,5.31
5,CCCOc1ccc(C(=O)C(CCC(CNCC)C(=O)c2ccc(OCCC)cc2)CNCC)cc1 (stereo unspecified),4.31
6,COc1ccc(CC(=O)Nc2ccc(C(=O)NC(C)(C)C)cc2)cc1,-6.76
7,CC(=O)Nc1ccc(S(=O)(=O)NCC(=O)OCc2cc(=O)oc3ccc4ccccc4c23)cc1,-1.24
8,O=C(CN1C(=O)c2cccc3cccc1c23)Nc1ccccc1,5.42
9,O=C(COc1coc(CN2CCN(c3ccccc3F)CC2)cc1=O)N1CCc2ccccc21,-0.869
10,CCOc1ccc(-n2c(SCC(=O)Nc3ccc(OC)cc3)nc3sc4c(c3c2=O)CCN(C)C4)cc1,-0.551
11,C#CCOCCOCCOCCNc1nc(N2CCN(C(=O)C(Cc3ccc(O)cc3)n3cc(C(N)CC(C)C)nn3)CC2)nc(N2CCN(C(=O)C(Cc3ccc(O)cc3)n3cc(C(N)C(C)CC)nn3)CC2)n1 (stereo unspecified),2.47
12,CN(C)CCN(C(=O)CN1C(=O)c2ccccc2C1=O)c1nc2cc3c(cc2s1)OCCO3,0.813
13,Cc1ccc(NC(=O)COc2ccc(/C=C3/NC(=O)NC3=O)cc2)cc1,2.85
14,O=C(Nc1cccnc1Cl)c1cc(-c2ccccc2O)on1,-0.741
15,CCOC(=O)C1=C(O)/C(=C/c2ccc(OCC(=O)Nc3ccc(C)cc3)cc2)N=C1C,3.13
16,c1ccc(C[C@H]2CNCCN2CCC23CC4CC(CC(C4)C2)C3)cc1,2.28
17,COc1ccc(CNC(=O)c2nnn(CC(=O)Nc3cc(C)cc(C)c3)c2N)cc1,3.37
18,Cc1ccc(S(=O)(=O)N2CCC(Oc3ccc(-n4cnnn4)cc3)CC2)cc1,-4.91
19,Cn1cccc1/C=C1\SC(=O)N(CC(=O)Nc2ccc(F)cc2)C1=O,0.105
20,COc1ccc(/C=C/C(=O)OCC(=O)N2CCN(S(=O)(=O)c3ccc(C)cc3C)CC2)cc1OC,-0.0445
21,O=C(Cn1nnc(-c2ccc3c(c2)OCO3)n1)NCc1ccco1,-2.21

row,SMILES,activation [%]
1,Nc1nc(SCC(=O)Nc2cc(C(F)(F)F)ccc2Cl)[nH]c(=O)c1NC(=O)c1ccco1,-8.35
2,O=C(N/N=C/c1cccc(Br)c1)c1ccc(N2CCCC2=O)cc1,3.06
3,Nc1ccc(C(=O)OCC(=O)NC2CCCc3ccccc32)cc1[N+](=O)[O-] (stereo unspecified),0.712
4,COc1ccc(Br)cc1C(=O)NC(=S)Nc1cc(-c2nc3ccccc3[nH]2)ccc1C,-0.0125
5,COc1cccc(OCc2cc(/C=N/NC(=O)c3nc(Cl)c(Cl)c(N)c3Cl)ccc2OC)c1,1.13
6,Cc1cc(C)c2nc3nc(C)cc(C)c3c(N)c2c1,0.483
7,O=C(Nc1ccccc1)Nc1nnc(COc2ccccc2F)s1,-9.71
8,Cc1ccc(OCC(=O)Nc2ccccc2C(=O)NC2CC2)cc1C,1.23
9,COc1ccc(-c2cc(=O)c3c(O)cc(O[C@@H]4O[C@H](CO[C@@H]5O[C@@H](C)[C@H](O)[C@@H](O)[C@H]5O)[C@@H](O)[C@H](O)[C@H]4O)cc3o2)cc1O,0.468
10,O=C(Nc1ccc(S(=O)(=O)N2CCc3ccccc3C2)cc1)c1ccccc1,6.54
11,NC(N)=Nc1nc2ccc(Br)cc2c(=O)[nH]1,-0.0365
12,Cc1cc(NC(=O)Nc2c[nH]c(=O)[nH]c2=O)ccc1Br,7.25
13,CCN1CCN(c2cc3nc(C)n(Cc4ccccc4)c(=O)c3cc2NC(=O)c2ccccc2F)CC1,3.66
14,C=CCn1c(=NC(=O)c2ccc(S(=O)(=O)N3CCCC3)cc2)sc2cc(NC(C)=O)ccc21,2.06
15,CS(=O)(=O)c1ccc(-c2nnn(CC(=O)Nc3ccc4c(c3)OCCO4)n2)cc1,2.96
16,CC(=O)Nc1ccc(NC(=O)COc2ccccc2C(=O)Nc2cccc(Cl)c2Cl)cc1,-3.31
17,Cn1c(=O)oc2cc(S(=O)(=O)N3CCC(C(=O)Nc4ccc(OC(F)(F)F)cc4)CC3)ccc21,3.32
18,Cc1ccc(C(=O)NNC(=O)c2cc3cc4ccccc4nc3s2)cc1,-0.255
